PubChem BioAssay (NCATS)
Inconclusive results are not listed. Activity calls are given as the source filed them. Unless noted, calls come from the whole dose curve; as a rule, active = well fitted curve in the direction sought with a large enough effect; inconclusive = small, poorly fitted or top-dose-only effect, or another doubt; inactive = no such curve, though single readings can be large; an effect the other way counts as inactive or inconclusive.

Tests used:
[1] = qHTS profiling for inhibitors of Plasmodium falciparum proliferation (AID 504749); note: potency is the fitted concentration of half-maximal effect;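 for activity, negative = inhibition: 0% = DMSO vehicle and full inhibition = artemisinin control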; for all read-outs here: nearly all actives have a fitted effect of over 60% in size; conditions: P. falciparum in erythrocytes, SYBR Green DNA, 72 h; for activity, negative = inhibition: at 28.7 µM (top of the series)
How it was run: (§1)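 Three-day growth assay of blood-stage parasites in erythrocytes (0.3% parasitemia, 2.5% hematocrit) at 37 C, 5% CO2, quantified by SYBR Green DNA staining after overnight detergent lysis.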

3D7 = test: as above; conditions: P. falciparum in erythrocytes, SYBR Green DNA, 72 h; series mostly up to 28.7 µM
How it was run: as §1

7G8 = test: as above; conditions: P. falciparum in erythrocytes, SYBR Green DNA, 72 h; series mostly up to 28.7 µM
How it was run: as §1

AA1029 = test: as above; conditions: P. falciparum in erythrocytes, SYBR Green DNA, 72 h; series mostly up to 28.7 µM
How it was run: as §1

AS120 = test: as above; conditions: P. falciparum in erythrocytes, SYBR Green DNA, 72 h; series mostly up to 28.7 µM
How it was run: as §1

ATS189 = test: as above; conditions: P. falciparum in erythrocytes, SYBR Green DNA, 72 h; series mostly up to 28.7 µM
How it was run: as §1

ATS95 = test: as above; conditions: P. falciparum in erythrocytes, SYBR Green DNA, 72 h; series mostly up to 28.7 µM
How it was run: as §1

C2A = test: as above; conditions: P. falciparum in erythrocytes, SYBR Green DNA, 72 h; series mostly up to 28.7 µM
How it was run: as §1

CP185 = test: as above; conditions: P. falciparum in erythrocytes, SYBR Green DNA, 72 h; series mostly up to 28.7 µM
How it was run: as §1

[2] = qHTS drug screen for cell cycle checkpoint inhibitors in PARPi-resistant BRCA-mutant ovarian cancer cell lines. (AID 1963452; calls by dose curve; note: potency is the fitted concentration of half-maximal effect); conditions: PEO1/OlaR viability, CellTiter-Glo luminescence, 96 h; for Z-AUC: stronger effect = lower value
How it was run: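 PEO1, PEO4 and PEO1/OlaR ovarian cancer cells, 600 per well, exposed 96 h at 37C to a dilution series. Viability read by CellTiter-Glo luminescence, normalized to DMSO and empty wells; activity summarized as Z-AUC.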

[3] = target: Cytochrome P450 2D6 (Homo sapiens) (UniProt P10635); test: qHTS for inhibitors of CYP2D6 against the NCATS DSHEA and TCM libraries (AID 1919972); conditions: CYP2D6 enzymatic inhibition, luminescence qHTS; series mostly up to 34.1 µM; note: % is set by controls: 0 for no effect and ±100 for the full control effect
Sequence of Cytochrome P450 2D6 (Homo sapiens) (P10635 whole entry, looked up): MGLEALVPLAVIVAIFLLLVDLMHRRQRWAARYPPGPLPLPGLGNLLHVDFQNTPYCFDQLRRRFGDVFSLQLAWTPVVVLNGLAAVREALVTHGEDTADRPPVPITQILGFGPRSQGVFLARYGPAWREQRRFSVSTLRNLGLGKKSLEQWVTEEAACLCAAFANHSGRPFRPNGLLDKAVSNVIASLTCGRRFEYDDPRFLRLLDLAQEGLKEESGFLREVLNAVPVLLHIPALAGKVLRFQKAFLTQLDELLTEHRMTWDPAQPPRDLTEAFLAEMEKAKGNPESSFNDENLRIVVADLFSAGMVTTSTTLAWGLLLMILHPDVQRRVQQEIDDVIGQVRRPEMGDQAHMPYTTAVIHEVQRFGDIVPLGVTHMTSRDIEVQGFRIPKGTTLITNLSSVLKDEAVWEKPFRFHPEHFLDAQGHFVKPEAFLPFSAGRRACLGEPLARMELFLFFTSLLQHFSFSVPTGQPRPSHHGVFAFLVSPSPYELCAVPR
How it was run: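 Steps: enzyme plus luciferin substrate dispensed; test substances pinned; 15 min RT; 1x NADPH regenerating solution added, 30–45 min RT protected from light; detection reagent, 30 min RT; luminescence measured. Minus-enzyme wells as background.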

[4] = target: Cytochrome P450 2C19 (Homo sapiens) (UniProt P33261); test: qHTS for inhibitors of CYP2C19 against the NCATS DSHEA and TCM libraries (AID 1919974); conditions: CYP2C19 enzyme inhibition, luminescence qHTS; series mostly up to 34.1 µM;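 note: luminescence from luciferin released by CYP2C19 oxidation of a pro-luciferin substrate; % is set by controls: 0 for no effect and ±100 for the full control effect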
Sequence of Cytochrome P450 2C19 (Homo sapiens) (P33261 whole entry, looked up): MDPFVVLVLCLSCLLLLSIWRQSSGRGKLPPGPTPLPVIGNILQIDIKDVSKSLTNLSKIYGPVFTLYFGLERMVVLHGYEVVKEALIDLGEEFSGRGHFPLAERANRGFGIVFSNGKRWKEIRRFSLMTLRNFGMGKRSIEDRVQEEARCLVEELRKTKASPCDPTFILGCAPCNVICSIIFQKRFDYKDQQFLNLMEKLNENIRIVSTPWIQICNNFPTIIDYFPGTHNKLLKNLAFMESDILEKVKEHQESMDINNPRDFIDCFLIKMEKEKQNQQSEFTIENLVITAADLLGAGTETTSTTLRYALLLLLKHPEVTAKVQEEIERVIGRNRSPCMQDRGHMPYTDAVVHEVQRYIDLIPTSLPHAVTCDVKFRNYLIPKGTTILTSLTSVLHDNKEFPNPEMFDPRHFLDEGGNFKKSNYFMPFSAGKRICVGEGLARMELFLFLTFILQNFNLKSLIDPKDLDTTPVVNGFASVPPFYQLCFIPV
How it was run: (§2)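 Luminescent P450-Glo readout. Enzyme plus pro-luciferin substrate in manufacturer buffer (typically 100 mM KPO4); 15 min RT preincubation; 1x NADPH regenerating system, 30-45 min RT in the dark; detection reagent 30 min.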

[5] = KB-3-1 P-gp reporter qHTS against the NCATS DSHEA and TCM libraries (AID 1919975); conditions: KB-3-1 parental cells, CellTiter-Glo luminescence viability, 72 h; series mostly up to 26.1 µM; note: 0% is about no effect
How it was run: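 Parental KB-3-1 cells, 500 cells/well, in DMEM with 10% FBS, exposed 72 h at 37 C to compounds in concentration-response. Viability read by CellTiter-Glo luminescence after 30 min at room temperature.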

[6] = qHTS Counterscreen for compound interference against the NCATS DSHEA and TCM libraries (AID 1919978); conditions: firefly luciferase detection reagent interference, luminescence;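 note: compounds preincubated with 1 µM D-luciferin or buffer before detection reagent; % of control where 0% means no effect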
How it was run: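 Firefly luciferase detection reagent was added after compounds (19.5 nM–39.8 uM final) had been incubated 15 min at room temperature with 1 uM D-luciferin or with 100 mM phosphate buffer alone. Luminescence was read after 30 min at room temperature.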

[7] = Dual reporter qHTS for agonist of Pregnane X Receptor (hPXR) against the NCATS DSHEA and TCM libraries: Fluorescence readout (AID 1920058); conditions: PXR dual reporter cells; series mostly up to 40 µM; note: 0% is about no effect
How it was run: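 hPXR-Luc HepG2 cells (2000/well) in phenol red-free medium with charcoal-stripped FBS attached for 5 h, then were exposed to compounds for about 24 h at 37 °C. Viability was read by CellTiter-Fluor fluorescence (Ex/Em 405/540 nm) after 1 h.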

[8] = target: Nuclear receptor subfamily 1 group I member 2 (Homo sapiens) (UniProt O75469); test: Dual reporter qHTS for agonist of Pregnane X Receptor (hPXR) against the NCATS DSHEA and TCM libraries: Luminescence readout (AID 1920059); conditions: hPXR dual reporter cells, luciferase luminescence agonist; series mostly up to 40 µM; note: 0% is about no effect
Sequence of Nuclear receptor subfamily 1 group I member 2 (Homo sapiens) (O75469 whole entry, looked up): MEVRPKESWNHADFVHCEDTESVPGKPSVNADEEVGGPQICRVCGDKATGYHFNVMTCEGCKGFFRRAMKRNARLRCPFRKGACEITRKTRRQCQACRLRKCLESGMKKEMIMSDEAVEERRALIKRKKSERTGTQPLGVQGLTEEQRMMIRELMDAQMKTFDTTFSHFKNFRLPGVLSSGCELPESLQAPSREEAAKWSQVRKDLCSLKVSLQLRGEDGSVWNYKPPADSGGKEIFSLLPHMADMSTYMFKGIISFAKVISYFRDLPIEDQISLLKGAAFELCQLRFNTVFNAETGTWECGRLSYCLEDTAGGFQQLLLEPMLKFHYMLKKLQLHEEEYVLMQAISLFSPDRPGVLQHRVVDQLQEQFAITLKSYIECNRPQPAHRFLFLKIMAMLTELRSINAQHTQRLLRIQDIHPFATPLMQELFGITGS
How it was run: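 Luminescent PXR reporter read (ONE-Glo) after a CellTiter-Fluor viability read, following 24 h, 37C treatment of HepG2 cells stably carrying hPXR-Luc.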

[9] = target: Nuclear receptor subfamily 1 group I member 2 (Homo sapiens) (UniProt O75469); test: Dual reporter qHTS for antagonist of Pregnane X Receptor (hPXR) against the NCATS DSHEA and TCM libraries: Luminescence Readout (AID 1920060); conditions: hPXR dual reporter cells, luciferase luminescence, antagonist mode; series mostly up to 40 µM;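 note: HepG2 cells carrying hPXR luciferase reporter stimulated with rifampicin at 2 µM; 0% is about no effect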
How it was run: (§3)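 hPXR-Luc HepG2 cells exposed 24 h at 37 C to compounds with 2 uM rifampicin in antagonist mode; luciferase luminescence measured by ONE-Glo, with CellTiter-Fluor viability read beforehand.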

[10] = Dual reporter qHTS for antagonist of Pregnane X Receptor (hPXR) against the NCATS DSHEA and TCM libraries: Fluorescence Readout (AID 1920061); conditions: PXR dual reporter cells, antagonist mode; series mostly up to 40 µM; note: 0% is about no effect
How it was run: as §3

[11] = target: Cytochrome P450 2C9 (Homo sapiens) (UniProt P11712); test: qHTS for inhibitors of CYP2C9 against the NCATS DSHEA and TCM libraries (AID 1919973); conditions: recombinant CYP2C9 enzyme activity, luminescence; series mostly up to 34.1 µM;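 note: luminogenic pro-luciferin CYP2C9 substrate turned into luciferin with NADPH regeneration; % is set by controls: 0 for no effect and ±100 for the full control effect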
Sequence of Cytochrome P450 2C9 (Homo sapiens) (P11712 whole entry, looked up): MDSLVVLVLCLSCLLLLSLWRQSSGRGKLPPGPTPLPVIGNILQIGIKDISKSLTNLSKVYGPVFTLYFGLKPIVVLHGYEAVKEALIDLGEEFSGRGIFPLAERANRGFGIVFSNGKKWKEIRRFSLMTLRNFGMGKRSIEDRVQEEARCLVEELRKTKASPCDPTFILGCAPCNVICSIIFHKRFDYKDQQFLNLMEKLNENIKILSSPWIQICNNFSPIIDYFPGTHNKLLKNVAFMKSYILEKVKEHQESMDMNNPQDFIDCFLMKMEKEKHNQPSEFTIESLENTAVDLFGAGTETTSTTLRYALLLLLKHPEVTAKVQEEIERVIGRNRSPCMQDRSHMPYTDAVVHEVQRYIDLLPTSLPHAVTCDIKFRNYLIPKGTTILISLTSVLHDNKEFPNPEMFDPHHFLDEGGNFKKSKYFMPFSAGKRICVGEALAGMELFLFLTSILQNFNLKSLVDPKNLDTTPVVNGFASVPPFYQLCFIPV
How it was run: as §2

[12] = target: Cytochrome P450 1A2 (Homo sapiens) (UniProt P05177); test: qHTS for inhibitors of CYPIA2 against the NCATS DSHEA and TCM libraries (AID 1919976); conditions: recombinant CYP1A2 enzyme activity, luminescence; series mostly up to 37 µM;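 note: light from luciferin formed by CYP1A2 from a pro-luciferin substrate; % is set by controls: 0 for no effect and ±100 for the full control effect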
Sequence of Cytochrome P450 1A2 (Homo sapiens) (P05177 whole entry, looked up): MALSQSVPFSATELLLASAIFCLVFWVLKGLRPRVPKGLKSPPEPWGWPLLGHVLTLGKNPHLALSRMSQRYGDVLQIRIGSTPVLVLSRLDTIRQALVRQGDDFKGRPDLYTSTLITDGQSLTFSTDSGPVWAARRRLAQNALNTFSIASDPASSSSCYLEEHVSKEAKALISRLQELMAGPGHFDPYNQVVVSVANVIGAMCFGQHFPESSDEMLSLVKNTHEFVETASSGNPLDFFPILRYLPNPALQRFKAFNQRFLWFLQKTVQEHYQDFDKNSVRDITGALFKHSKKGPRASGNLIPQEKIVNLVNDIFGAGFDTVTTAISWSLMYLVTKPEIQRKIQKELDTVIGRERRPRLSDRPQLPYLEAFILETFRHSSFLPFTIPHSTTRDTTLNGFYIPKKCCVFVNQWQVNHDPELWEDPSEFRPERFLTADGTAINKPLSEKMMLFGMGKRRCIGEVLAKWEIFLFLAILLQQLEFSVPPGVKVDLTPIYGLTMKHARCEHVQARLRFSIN
How it was run: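 Human CYP1A2 with its pro-luciferin substrate in supplier buffer (typically 100 mM KPO4) was pre-incubated with compounds 15 min at RT. Reaction was started with 1x NADPH regeneration solution and run 30-45 min at RT in the dark, then luminescence was read after P450-Glo detection reagent (30 min RT).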

[13] = measured here: PEO1 parental Z-AUC

O=C(c1ccc(F)cc1)C1CCN(CCn2c(=S)[nH]c3ccccc3c2=O)CC1
active: Potency ([1]; parasite line A) 5.01 µM | Potency ([1]; parasite line B) 10 µM | Potency (3D7) 11.2 µM | Potency (7G8) 2.24 µM | Potency (AA1029) 4.47 µM | Potency (AS120) 2.82 µM | Potency (ATS189) 6.31 µM | Potency (ATS95) 5.01 µM | Potency (C2A) 10 µM | Potency (CP185) 7.94 µM

C[N+]1(CC2COC(c3ccccc3)(C3CCCCC3)O2)CCCCC1 (stereo not given)
active: Potency ([1]; parasite line A) 2.82 µM | Potency ([1]; parasite line B) 4.47 µM | Potency (3D7) 7.08 µM | Potency (7G8) 2.51 µM | Potency (AA1029) 5.01 µM | Potency (AS120) 7.08 µM | Potency (ATS189) 8.91 µM | Potency (ATS95) 6.31 µM | Potency (C2A) 10 µM | Potency (CP185) 5.01 µM

CCCCCCCCCCC[C@@H](C[C@@H]1OC(=O)[C@H]1CCCCCC)OC(=O)[C@H](CC(C)C)NC=O
1.61: Z-AUC [2, 13]
1.43: Z-AUC ([2]; measured here: PEO4 Z-AUC)
inactive: Z-AUC [2] 1.22

O=c1[nH]c(=O)n([C@H]2C[C@H](O)[C@@H](CO)O2)cc1F
inactive: activity, negative = inhibition ([1]; parasite line A) 0.388% | activity, negative = inhibition ([1]; parasite line B) -0.681% | Potency (3D7) | Potency (AA1029) | Potency (AS120) | Potency (ATS189) | Potency (ATS95) | Potency (C2A) | Potency (CP185)
active: Potency [2] 0.245 µM
-1.95: Z-AUC [2, 13]
-1.41: Z-AUC ([2]; measured here: PEO4 Z-AUC)

CCOc1ccccc1C(N)=O
inactive: activity, negative = inhibition ([1]; parasite line A) -8% | activity, negative = inhibition ([1]; parasite line B) 15.4% | Potency (3D7) | Potency (7G8) | Potency (AA1029) | Potency (AS120) | Potency (ATS189) | Potency (ATS95) | Potency (C2A) | Potency (CP185)

CC(=O)O[C@]1(C(C)=O)CC[C@H]2[C@@H]3C=C(C)C4=CC(=O)CC[C@]4(C)[C@H]3CC[C@@]21C
0.47: Z-AUC ([2]; measured here: PEO4 Z-AUC)
0.601: Z-AUC [2, 13]
inactive: Z-AUC [2] 0.958

CCCCCCCCCCCCCCCC(=O)O
inactive: outcome [3] | outcome [4] | outcome [5] | max response [6] 2.55% | outcome [7] | outcome [8] | outcome [9] | outcome [10] | activity, negative = inhibition ([1]; parasite line A) -0.389% | activity, negative = inhibition ([1]; parasite line B) 7.62% | Potency (3D7) | Potency (7G8) | Potency (AA1029) | Potency (AS120) | Potency (ATS189) | Potency (ATS95) | Potency (C2A) | Potency (CP185)

CCCCCN=C(N)N/N=C/c1c[nH]c2ccc(OC)cc12
-1.05: Z-AUC [2, 13]
-1.17: Z-AUC ([2]; measured here: PEO4 Z-AUC)
active: Potency ([1]; parasite line A) 8.91 µM | Potency ([1]; parasite line B) 12.6 µM | Potency (3D7) 8.91 µM | Potency (7G8) 1 µM | Potency (AS120) 10 µM | Potency (ATS189) 5.01 µM
inactive: Z-AUC [2] -0.801

OC1C(O)C(O)C(O)C(O)C1O (stereo not given)
inactive: outcome [3] | outcome [11] | outcome [4] | outcome [5] | outcome [12] | max response [6] 2.31% | outcome [7] | outcome [8] | outcome [9] | outcome [10] | activity, negative = inhibition ([1]; parasite line A) 1.75% | activity, negative = inhibition ([1]; parasite line B) 14.4% | Potency (3D7) | Potency (7G8) | Potency (AA1029) | Potency (AS120) | Potency (ATS189) | Potency (ATS95) | Potency (C2A) | Potency (CP185)

CCOC(=O)[C@H](CCc1ccccc1)N[C@@H](C)C(=O)N1[C@H](C(=O)O)C[C@@H]2CCC[C@@H]21
-0.409: Z-AUC ([2]; measured here: PEO4 Z-AUC)
-0.134: Z-AUC [2, 13]
inactive: Z-AUC [2] -0.637

CCCCCCCCCCCCCC(=O)OC(C)C
inactive: activity, negative = inhibition ([1]; parasite line A) 2.55% | activity, negative = inhibition ([1]; parasite line B) 10.9% | Potency (3D7) | Potency (7G8) | Potency (AA1029) | Potency (AS120) | Potency (ATS189) | Potency (ATS95) | Potency (C2A) | Potency (CP185)

C[C@@H](O)[C@H]1C(=O)N2C(C(=O)O)=C(S[C@@H]3CN[C@H](CNS(N)(=O)=O)C3)[C@H](C)[C@H]12
0.433: Z-AUC ([2]; measured here: PEO4 Z-AUC)
inactive: Z-AUC [2] -0.121 | activity, negative = inhibition ([1]; parasite line A) 0.841% | activity, negative = inhibition ([1]; parasite line B) 3.74% | Potency (3D7) | Potency (7G8) | Potency (AA1029) | Potency (AS120) | Potency (ATS189) | Potency (ATS95) | Potency (C2A) | Potency (CP185)
0.644: Z-AUC [2, 13]

CCNC(=O)NCc1cccc(Cl)c1
inactive: activity, negative = inhibition ([1]; parasite line A) 14.6% | activity, negative = inhibition ([1]; parasite line B) 3.44% | Potency (3D7) | Potency (7G8) | Potency (AA1029) | Potency (AS120) | Potency (ATS189) | Potency (ATS95) | Potency (C2A) | Potency (CP185)

Clc1cccc(C(c2ccc3nc[nH]c3c2)n2ccnc2)c1 (stereo not given)
0.0386: Z-AUC [2, 13]
0.19: Z-AUC ([2]; measured here: PEO4 Z-AUC)
active: Potency ([1]; parasite line B) 10 µM | Potency (3D7) 11.2 µM | Potency (7G8) 5.01 µM | Potency (AS120) 11.2 µM | Potency (C2A) 10 µM
inactive: Z-AUC [2] -0.1 | Potency (CP185)

C/C=C/C=N/NC(=O)c1ccncc1
inactive: activity, negative = inhibition ([1]; parasite line A) -1.02% | activity, negative = inhibition ([1]; parasite line B) -0.189% | Potency (3D7) | Potency (7G8) | Potency (AA1029) | Potency (AS120) | Potency (ATS189) | Potency (ATS95) | Potency (C2A) | Potency (CP185)

O=C(O)C(Cc1cc(I)c(O)c(I)c1)c1ccccc1 (stereo not given)
inactive: activity, negative = inhibition ([1]; parasite line A) -3.64% | activity, negative = inhibition ([1]; parasite line B) 7.72% | Potency (3D7) | Potency (7G8) | Potency (AA1029) | Potency (AS120) | Potency (ATS189) | Potency (ATS95) | Potency (C2A) | Potency (CP185)
